Here are results for 8 compounds from PubChem BioAssay (NCI).

This is part of a sample that, as a whole, favours compounds with a hit. Of some 83,000 tested, about 20% had one in any assay.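 Assay: single dose, 48 h. Readout: percent growth (0 = no net growth; negative = cell death). Active: <10.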 Unmarked numbers belong to inactive results. Activity calls are given as the source filed them.

Common to all, as to test: NCI-60 one-dose screen, 48 h (100 = growth as untreated, 0 = no growth, -100 = all killed)
One experiment concerns DU-145 prostate. The following applies: 10 µM unless noted.
A further experiment relates to K-562 leukemia. The following applies: 10 µM unless noted.
Another experiment has as its system MALME-3M melanoma. Particulars: 10 µM unless noted.
Another experiment has as its system MDA-MB-231 breast. Particulars: 10 µM unless noted.
The subject of another experiment is RXF 393 renal. Particulars: 10 µM unless noted.
For another experiment, the system named is SF-268 CNS. The following applies: 10 µM unless noted.
For a further experiment, the system named is SF-295 CNS. Particulars: 10 µM unless noted.
Another experiment has as its system SF-539 CNS. Particulars: 10 µM unless noted.
Another experiment has as its system UACC-257 melanoma. The following applies: 10 µM unless noted.
Another experiment has as its system M14 melanoma. The following applies: 10 µM unless noted.
A further experiment deals with HCT-15 colon. The following applies: 10 µM unless noted.
Another experiment deals with HT29 colon. The following applies: 10 µM unless noted.
For a further experiment, the system named is SNB-19 CNS. The following applies: 10 µM unless noted.
In a further experiment the test system is U251 CNS. The following applies: 10 µM unless noted.
The test system of another experiment is PC-3 prostate. The following applies: 10 µM unless noted.
A further experiment has as its system SK-MEL-5 melanoma. Particulars: 10 µM unless noted.
A further experiment deals with UACC-62 melanoma. The following applies: 10 µM unless noted.
Another experiment has as its system LOX IMVI melanoma. The following applies: 10 µM.
The next experiment deals with SK-MEL-28 melanoma. The following applies: 10 µM unless noted.

For `CC1=C(C#N)C2=NNCC(c3ccccc3)=NN2C(c2ccccc2)=C1`, the growth in the experiment with DU-145 prostate was 111%; in the experiment with K-562 leukemia it was 110%; with MALME-3M melanoma, 93.3%; in the experiment with MDA-MB-231 breast it was 105%; with RXF 393 renal it was 131%; in the experiment on SF-268 CNS, 134%. The growth in the experiment on SF-295 CNS is 103%; in the experiment with SF-539 CNS it was 102%; in the experiment with UACC-257 melanoma it was 96.6%; with M14 melanoma, 103%; in the experiment with HCT-15 colon, 104%; in the experiment on HT29 colon, 114%. For the same compound, the growth with SNB-19 CNS is 97.3%; in the experiment on U251 CNS it was 96.2%; in the experiment on PC-3 prostate, 106%; in the experiment with SK-MEL-5 melanoma it was 106%; with UACC-62 melanoma it was 96%; with LOX IMVI melanoma it was 109%. Also, the growth in the experiment with SK-MEL-28 melanoma is 109%.
For `Cn1cc(-c2cc3nc(-c4cn(C)c5ncccc45)cc(N)n3n2)c2ccccc21`, the growth in the experiment with DU-145 prostate is 40.9%; with K-562 leukemia, -34.9% (active); in the experiment with MALME-3M melanoma, -47.8% (active); in the experiment on MDA-MB-231 breast, -19.9% (active); in the experiment on RXF 393 renal it was -50.4% (active); with SF-268 CNS it was 15%. The growth was -30.6% (active) with SF-295 CNS; -78.7% (active) in the experiment on SF-539 CNS; -49.7% (active) in the experiment on UACC-257 melanoma; 5.56% (active) with M14 melanoma; 9.76% (active) in the experiment with HCT-15 colon; -6.2% (active) in the experiment with HT29 colon. The growth in the experiment on SNB-19 CNS was 37.7%; in the experiment on U251 CNS, -8.69% (active); in the experiment on PC-3 prostate it was 27.2%; in the experiment on SK-MEL-5 melanoma, -69.3% (active); in the experiment with UACC-62 melanoma, -0.244% (active); in the experiment with LOX IMVI melanoma, -56.8% (active). Also, the growth with SK-MEL-28 melanoma was -22.5% (active).
In the case of `C=C1CC[C@@H]2[C@]3(C)COC(c4cn[nH]c4-c4ccc(F)cc4)O[C@@H]3CC[C@@]2(C)[C@@H]1C/C=C1/C(=O)OCC1O` (some centres not stated), the growth was -23% (active) in the experiment on DU-145 prostate; -24.2% (active) with K-562 leukemia; -44.7% (active) in the experiment with MALME-3M melanoma; -40.5% (active) with MDA-MB-231 breast; -86% (active) in the experiment on RXF 393 renal; 16.9% in the experiment with SF-268 CNS. The growth was -26.8% (active) with SF-295 CNS; -83.2% (active) with SF-539 CNS; -44.6% (active) in the experiment on UACC-257 melanoma; -63.4% (active) in the experiment on M14 melanoma; -56.8% (active) in the experiment with HCT-15 colon; -2.38% (active) with HT29 colon. In addition, the growth in the experiment on SNB-19 CNS is 21.6%; in the experiment on U251 CNS, -83.2% (active); in the experiment with PC-3 prostate, 8.84% (active); in the experiment with SK-MEL-5 melanoma it was -79% (active); in the experiment with UACC-62 melanoma it was -73.7% (active); with LOX IMVI melanoma, -100% (active). For the same compound, in the experiment on SK-MEL-28 melanoma, the growth was -75.6% (active).
In the case of `CC12CC[C@@H]3[C@]4(C)COC(c5cn[nH]c5-c5ccc(Cl)cc5)O[C@@H]4CC[C@@]3(C)[C@@H]1CC(C1=CCOC1=O)O2` (some centres not stated), the growth is 61.6% with DU-145 prostate; 24.9% in the experiment with K-562 leukemia; 58% in the experiment with MALME-3M melanoma; 52.1% with MDA-MB-231 breast; 5.04% (active) in the experiment with RXF 393 renal; 60.3% with SF-268 CNS. Further, the growth in the experiment on SF-295 CNS is 43.8%; with SF-539 CNS it was 51.2%; with UACC-257 melanoma it was 46.7%; in the experiment on M14 melanoma, 30.9%; in the experiment with HCT-15 colon, 36.2%; in the experiment on HT29 colon, 22%. The growth in the experiment with SNB-19 CNS was 54.5%; with U251 CNS, 50%; in the experiment with PC-3 prostate it was 19.4%; with SK-MEL-5 melanoma, 16.5%; in the experiment with UACC-62 melanoma, 33.4%; with LOX IMVI melanoma, 46.2%. In the experiment with SK-MEL-28 melanoma, the growth is 39.2%.
For `Cn1cc(-c2cc3nc(-c4cn(C)c5ncccc45)cc(N)n3n2)c2cc(Cl)ccc21`, the growth was -15% (active) in the experiment with DU-145 prostate; -51.3% (active) in the experiment on K-562 leukemia; -97.4% (active) in the experiment with MALME-3M melanoma; -96.2% (active) with MDA-MB-231 breast; -84.2% (active) with RXF 393 renal; -45% (active) with SF-268 CNS. Also, the growth with SF-295 CNS was -81.5% (active); in the experiment with SF-539 CNS, -98.5% (active); in the experiment with UACC-257 melanoma it was -76.5% (active); with M14 melanoma, -90.8% (active); in the experiment with HCT-15 colon, -64.5% (active); in the experiment on HT29 colon, -55.6% (active). The growth was -88.1% (active) in the experiment with SNB-19 CNS; -79.7% (active) with U251 CNS; -82.1% (active) with PC-3 prostate; -99.4% (active) in the experiment on SK-MEL-5 melanoma; -99.6% (active) in the experiment with UACC-62 melanoma; -100% (active) in the experiment on LOX IMVI melanoma. Besides, in the experiment with SK-MEL-28 melanoma, the growth was -99.9% (active).
On to `O=c1[nH]c(=O)c2c(-c3cc4ccccc4oc3=O)ccnc2[nH]1`, for which the growth with DU-145 prostate is 88%; in the experiment with K-562 leukemia, 106%; in the experiment on MALME-3M melanoma, 64%; with MDA-MB-231 breast, 64.9%; in the experiment with RXF 393 renal, 69.5%; with SF-268 CNS it was 79.6%. For the same compound, the growth with SF-295 CNS was 3.14% (active); with SF-539 CNS, 70.2%; in the experiment on UACC-257 melanoma, 103%; in the experiment with M14 melanoma, 91.4%; with HCT-15 colon, 81.4%; in the experiment on HT29 colon, 102%. The growth in the experiment on SNB-19 CNS was 75.5%; in the experiment on U251 CNS it was 19.5%; with PC-3 prostate it was 85.4%; in the experiment with SK-MEL-5 melanoma, 89%; with UACC-62 melanoma, 82.7%; in the experiment on LOX IMVI melanoma, 65.3%. Besides, in the experiment with SK-MEL-28 melanoma, the growth is 115%.
Regarding `CCCCSc1nc(Nc2ccc(S(N)(=O)=O)cc2)c(C#N)c(-c2cc(OC)c(OC)c(OC)c2)n1`, the growth in the experiment on DU-145 prostate was 54.1%; in the experiment with K-562 leukemia, 3.62% (active); with MALME-3M melanoma it was 8.31% (active); in the experiment on MDA-MB-231 breast, 42.5%; in the experiment on RXF 393 renal it was 32.8%; with SF-268 CNS, 60.7%. The growth was 24.2% in the experiment on SF-295 CNS; 38.1% in the experiment on SF-539 CNS; 61.7% in the experiment on UACC-257 melanoma; 33.3% in the experiment with M14 melanoma; 25.7% in the experiment on HCT-15 colon; 42% in the experiment with HT29 colon. Also, the growth with SNB-19 CNS was 54.5%; in the experiment on U251 CNS, 43.3%; with PC-3 prostate it was 16.7%; in the experiment with SK-MEL-5 melanoma, 20.5%; in the experiment with UACC-62 melanoma, 21.9%; in the experiment with LOX IMVI melanoma it was 7.76% (active). Besides, in the experiment on SK-MEL-28 melanoma, the growth is 35.1%.
With `CC1(c2cc3cc(Cl)ccc3oc2=O)NC(=O)c2c(/C=C/C(=O)OC3CC4CCC3(C)C4(C)C)cccc2N1` (configuration not stated), the growth with DU-145 prostate was 71.2%; with K-562 leukemia, 21.6%; in the experiment with MALME-3M melanoma, 84.6%; in the experiment on MDA-MB-231 breast, 75.1%; in the experiment with RXF 393 renal, 52%; in the experiment with SF-268 CNS it was 78.5%. For the same compound, the growth was 46.1% with SF-295 CNS; 87.2% in the experiment with SF-539 CNS; 57.2% in the experiment on UACC-257 melanoma; 69.6% in the experiment on M14 melanoma; 66.4% in the experiment with HCT-15 colon; 60.9% in the experiment on HT29 colon. The growth in the experiment on SNB-19 CNS is 52.9%; in the experiment with U251 CNS, 52.5%; with PC-3 prostate, 25.7%; in the experiment on SK-MEL-5 melanoma, 61.2%; with UACC-62 melanoma, 62.6%; with LOX IMVI melanoma it was 78.9%. The growth in the experiment with SK-MEL-28 melanoma is 75.4%.
